In ChEMBL document CHEMBL3433997, “St. Jude Leishmania screening dataset” (2016):

Tests used:
Format in all cases: functional
[1] = biological target: Solute carrier family 2, facilitated glucose transporter member 1 (Homo sapiens) (UniProt P11166); test: ST_JUDE_LEISH: Cytotoxicity at 2uM final concentration against transgenic Leishmania Mexicana promastigotes LmGLUT1 that are glucose transport deficient and complemented with the human glucose transporter GLUT1. Activity is measured by DNA content using SYBR green in vitro
Solute carrier family 2, facilitated glucose transporter member 1 (Homo sapiens), sequence (P11166 whole entry): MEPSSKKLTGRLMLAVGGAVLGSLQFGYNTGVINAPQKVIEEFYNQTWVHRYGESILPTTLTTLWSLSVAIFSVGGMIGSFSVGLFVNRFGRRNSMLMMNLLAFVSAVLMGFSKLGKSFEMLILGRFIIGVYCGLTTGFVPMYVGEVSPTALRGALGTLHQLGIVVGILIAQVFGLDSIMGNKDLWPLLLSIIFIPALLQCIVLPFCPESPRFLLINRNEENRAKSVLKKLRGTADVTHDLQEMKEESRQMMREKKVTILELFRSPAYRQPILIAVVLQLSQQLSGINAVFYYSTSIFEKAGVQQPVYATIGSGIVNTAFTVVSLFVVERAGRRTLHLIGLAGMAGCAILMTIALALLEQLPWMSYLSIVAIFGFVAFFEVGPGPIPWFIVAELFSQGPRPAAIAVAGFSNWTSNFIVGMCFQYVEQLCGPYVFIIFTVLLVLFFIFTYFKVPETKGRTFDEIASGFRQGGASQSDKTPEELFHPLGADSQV

[2] = biological target: Hexose transporter 1 (Plasmodium falciparum) (UniProt O97467); test: ST_JUDE_LEISH: Cytotoxicity at 2uM final concentration against transgenic Leishmania Mexicana promastigotes LmPfHT that are glucose transport deficient and complemented with the Plasmodium falciparum hexose transporter. Activity is measured by DNA content using SYBR green in vitro
[3] = biological target: Glucose transporter (Leishmania mexicana) (UniProt O61059); test: ST_JUDE_LEISH: Cytotoxicity at 2uM final concentration against transgenic Leishmania Mexicana promastigotes LmGT2 that are glucose transport deficient and complemented with the L. Mexicana glucose transporter 2. Activity is measured by DNA content using SYBR green in vitro

| Structure (SMILES) | inhibition [1] | inhibition [2] | inhibition [3] |
| --- | --- | --- | --- |
| Cc1cc(-c2ccc(O)c(CNC3CCCCC3)c2)cnc1N | 0.43% | 10.3% | 0.95% |
| CNC(=O)c1cnc(Nc2ccc(N3CCOCC3)cc2)nc1Nc1cccc(OC)c1 | -0.53% | -1.08% | -2.23% |
| CC(C)COc1ccc(Cl)cc1Cc1nc(-c2nc3ccc(CN4CCCC4)cc3[nH]2)co1 | 2.58% | 3.58% | 3.07% |
| Cn1cc(C(=O)Nc2cccc(-c3cccc(-c4nc5cc(F)ccc5[nH]4)c3)c2)n(C)c1=O | 8.03% | 5.98% | 5.83% |
| CCCCCCN1CCC(CNCc2cccc(Cl)c2)CC1 | 1.66% | 2.08% | 1.97% |
| COc1ccccc1Cc1nc2ccccc2nc1SCC(=O)Nc1cccc(C(F)(F)F)c1 | 3.27% | 3.21% | 1.7% |
| O=C(NC1CCN(Cc2ccccc2)CC1)c1cc(C(=O)NC2CCN(Cc3ccccc3)CC2)cc(C(=O)NC2CCN(Cc3ccccc3)CC2)c1 | 5.09% | 4.78% | 4.94% |
| CCCOc1ccc(C(=O)Nc2nonc2-c2ccc(OC)c(OC)c2)cc1 | 8.69% | 7.86% | 5.89% |
| CCN(CC)c1cc(C)c2cc(NC(=O)c3cc(=O)c4ccccc4o3)ccc2n1 | 6.32% | 6.88% | 1.71% |
| COc1ccc2ncc(Cl)c(N3CCC(CCNCc4ccc5c(n4)NC(=O)CS5)CC3)c2c1 | 2.36% | 0.92% | 3.01% |
| Cc1cc2nc(-c3ccc(/C=C/C(=O)NCCc4ccccc4)cc3)[nH]c2cc1C | 1.09% | 0.54% | 0.56% |
| Fc1ccc(Nc2ccnc3cc(I)ccc23)c(Cl)c1 | 2.32% | 2.73% | 1.47% |
| O=C(c1c(-c2[nH]c3ccccc3c2C(=O)C(F)(F)F)[nH]c2ccccc12)C(F)(F)F | 1.75% | 0.78% | -1.45% |
| Cn1cncc1CCN(Cc1ccc(-c2ccc(C(F)(F)F)cc2)cc1)C(=O)Cn1c(CCc2cccc(F)c2F)cc(=O)c2cccnc21 | 1.83% | 2.38% | -0.14% |
| Oc1cc2c(cc1CN1CCN(Cc3cccs3)CC1)CCC2 | 0.97% | -0.33% | 2.76% |
| Nc1nc(N)c2c(ccc3c2cnn3S(=O)(=O)N2CCCC2)n1 | -1.43% | 0.03% | -2.01% |
| N#Cc1cc(C(=O)c2cc(Cl)ccc2O)cn(-c2cc(Cl)cc(Cl)c2)c1=O | 2.16% | 3.14% | 2% |
| CS(=O)(=O)c1ccc(CNCc2cccc(-c3ccc(-c4nc5cc(C(F)(F)F)ccc5[nH]4)cc3)c2)cc1 | 5.51% | 5.08% | 3.3% |
| CN1CCC(N2CCN(Cc3cccc(-c4ccc(-c5nc6ccccc6[nH]5)cc4)c3)CC2)CC1 | 2.84% | 1.99% | 0.07% |
| COc1cc2nc(N3CCC(CNC(=O)c4ccc(OC(F)(F)F)cc4)CC3)nc(N)c2cc1OC | -0.03% | 0.04% | 0.16% |
| CCC(C)(C)NC(=O)C(c1cccc(OC)c1)N(C(=O)CNC(=O)c1cccs1)c1ccc2c(c1)OCCO2 (stereo unspecified) | 6.74% | 6.4% | 6.92% |
| C=Cc1cc(NC(=O)N2CCc3cc(OC)c(C(F)(F)F)cc32)cc(-c2cccnc2)c1 | 4.52% | -1.84% | -1.09% |
| O=C(/C=C/c1ccc(Cl)c(Cl)c1)NCCCCCN1CCC(NC(=O)c2cccc(Cl)c2)CC1 | 9.72% | 10.2% | 7.71% |
| Cc1ccc(-n2cc(CNCCCn3ccnc3)c(-c3cccc(C)c3)n2)cc1 | 4.3% | 6.62% | 3.71% |

| Structure (SMILES) | inhibition [1] | inhibition [2] | inhibition [3] |
| --- | --- | --- | --- |
| CCS(=O)(=O)N1CCN(c2nc(-c3ccccc3)nc(COC)c2Cc2ccccc2F)CC1 | 3.58% | 2.32% | 4.99% |
| O=c1cc(NCCCNCc2scc3c(Cl)cc(C(F)(F)F)nc23)[nH]c2ccccc12 | 2.13% | 2.43% | 3.05% |
| Cc1cccc(CNc2nc(C)cc(N[C@@H](CC(C)C)C(=O)NCc3cccc(F)c3)n2)c1 | 4.53% | 3.4% | -0.42% |
| Oc1ccc(CCNc2nc(NCc3ccccc3-c3ccc(F)cc3)nc(N3CCNCC3)n2)cc1 | -6.17% | 3.48% | 6.39% |
| C#CCOc1ccc(N2C(N)=NC(N)=NC2(C)C)cc1 | 2.23% | 1.16% | -0.42% |
| Cc1oc(-c2ccccc2)nc1CCOc1ccc(C[C@H](Nc2ccccc2C(=O)c2ccccc2)C(=O)NCc2ccccn2)cc1 | 4.4% | 4.88% | 4.35% |
| CC(C)c1sc(N2CCN(C)CC2)nc1C(=O)NCCc1ccc(Br)cc1 | 3.06% | 1.28% | 2.14% |
| O=c1cc(NCCCNCc2cc(Br)ccc2F)[nH]c2ccccc12 | -1.01% | -0.63% | -6.76% |
| CC1CCc2c(C(=O)N3CCc4ccccc4C3)csc2C1 (stereo unspecified) | 1.39% | 0.87% | 0% |
| CCc1cc(=O)[nH]c(-n2nc(C)cc2NC(=O)CC(c2ccccc2)c2ccccc2)n1 | 11.2% | 15.2% | -1.68% |
| O=C(Nc1ccc(OC2CCN(Cc3ccsc3)C2)c(Cl)c1)c1ccc(F)cc1 (stereo unspecified) | 0.29% | 0.51% | 0.32% |
| CC(=O)NC1=NC(C)(C)N(OCc2ccc(Cl)c(Cl)c2)C(NC(C)=O)=N1 | -0.21% | -0.25% | -1.61% |
| CN(C)CCN(C)Cc1ccc(-c2cccc(-c3nc4ccccc4[nH]3)c2)cc1 | -0.63% | 1.04% | 0% |
| O=C(C=Cc1ccc(F)cc1)N1CCN(S(=O)(=O)c2ccc(Cl)cc2)CC1 | 0.4% | -1.62% | 4.67% |
| CC(=O)N(C)c1cccc(C(=O)Nc2cccc(-c3ccc(-c4nc5cc(C(F)(F)F)ccc5[nH]4)cc3)c2)c1 | 4.32% | 4.03% | 4.63% |
| CC(C)(C)c1ccc2nccc(Nc3cccc(O)c3)c2c1 | 2.99% | 2.35% | 2.33% |
| CCCCCN1CCCCC(NS(=O)(=O)c2ccc(C(=O)Nc3ccc(C(F)(F)F)cc3)cc2)C1 (stereo unspecified) | 0.12% | 2.98% | -1.53% |
| Oc1cc(Nc2ccnc3ccc(I)cc23)c(F)cc1Cl | 0.49% | 1.05% | -1.45% |
| CN1CCN(c2ccnc3ccc(NC(=O)Nc4cccc(C#N)c4)cc23)CC1 | 1.6% | 2.57% | 2.19% |
| O=C(/C=C/c1ccc(Cl)c(Cl)c1)NCCCCCN1CCC(NC(=O)Nc2cc(F)cc(F)c2)CC1 | -0.2% | 1.46% | 4.15% |
| CCn1c(-c2nonc2N)nc2c(-c3cccc(NC(=O)Nc4cccc(Cl)c4)c3)ncc(OCCCN)c21 | 4.22% | 3.86% | 2.75% |
| CN1CCN(Cc2ccc(-c3ccc4c(Nc5ccc(Oc6ccccn6)cc5)ccnc4c3)o2)CC1 | -0.46% | 0.11% | -1.97% |
| COc1cccc(Nc2nc(C)cc(NCc3ccc(-n4ccnc4)cc3)n2)c1 | 4.08% | 13.7% | 8.06% |
| Cc1cc(N(C)C)nc(Nc2ccc(NC(=O)C3CCCCC3)cc2)n1 | 5.14% | 5.64% | 3.75% |

| Structure (SMILES) | inhibition [1] | inhibition [2] | inhibition [3] |
| --- | --- | --- | --- |
| O=C(/C=C/c1ccc(Cl)c(Cl)c1)NCCCCCCN1CCCN(C(=O)Nc2cc(Cl)cc(Cl)c2)CC1 | 0.67% | 0.41% | -2.48% |
| Cc1cnc(C(=O)Nc2ccc3c(c2)CCCN(Cc2c[nH]c4cnccc24)C3)cn1 | 11.1% | 11.4% | 9.32% |
| O=C(N[C@H]1CCN(CCc2ccc(O[C@H]3CCNC3)c(Br)c2)C1)c1ccc(Cl)c(Cl)c1 | 0.91% | 3% | 1.43% |
| Cc1nn(-c2cccc(C(F)(F)F)c2)c2sc(C(=O)NC3CCN(C(C)C)CC3)cc12 | 1.73% | -1.04% | 1.61% |
| Fc1cccc(COc2ccc(Nc3ncnc4sc(C#C[C@H]5CCCN5)cc34)cc2F)c1 | 0.5% | 2.54% | 0.52% |
| O=C(NCC1CCN(CCN2CCc3ccc4c(c3C2)OCO4)CC1)c1ccc(-c2ccc(C(F)(F)F)cc2)cc1 | 2.17% | 4.3% | 1.81% |
| O=[N+]([O-])c1ccc(-c2ccc(C=NNc3nc(Nc4ccccc4)nc(Nc4ccccc4)n3)o2)cc1 | 0.91% | -0.88% | -1.48% |
| CC(C)COc1ccc(Cl)cc1Cc1ccc(-c2nc3ccc(F)c(F)c3[nH]2)o1 | 0.98% | -1.63% | 0.57% |
| Cc1cc(N(C)C)nc(Nc2ccc(NC(=O)c3ccccc3F)cc2)n1 | 1.36% | 12.2% | 2.04% |
| N#Cc1cc([N+](=O)[O-])ccc1-n1nc(-c2cccc(Cl)c2)n(CC2CCCO2)c1=S (stereo unspecified) | 2.07% | 1.3% | -4.52% |
| Oc1ccc(CCNCCCCCNCCCc2ccc(Cl)cc2)cc1O | 2.04% | -0.25% | 2.06% |
| O=C(Nc1cccc(F)c1)NC1CCN(CCCCCNC(=O)C2CC2c2ccc(Cl)c(Cl)c2)CC1 (stereo unspecified) | 0.44% | -0.11% | -1.31% |
| COc1ccc(-n2ccnc2SCC(=O)Nc2cc(C)ccc2C)c(OC)c1 | 0.44% | 0.63% | 0.53% |
| O=C(Nc1cccc(-c2cc(-c3c(Cl)cccc3Cl)no2)c1)c1cnc2ccccc2c1 | 11.8% | 9.35% | 6.2% |
| COc1ccccc1N1CCN(CCCCNC(=O)c2ccc(NC(=O)c3ccc(OC(F)(F)F)cc3)cc2)CC1 | 1.23% | -0.16% | 1.25% |
| O=C(NCCCCCN1CCC(c2c[nH]c3ccccc23)CC1)Nc1ccc(I)cc1 | 11% | 5.79% | 9.45% |
| Cc1ccc([S+]([O-])Cc2ccc(Cl)cc2)cc1 (stereo unspecified) | -0.22% | -0.65% | 1.2% |
| COCCNCc1ccc(-c2cccc(CNc3ccc(OC)cc3)c2)cc1 | 11.3% | 8.16% | 5.16% |
| CC(=O)Nc1ccc(CN2CCC(NC(=O)c3ccc(-c4cccc(F)c4)s3)CC2)cc1 | 1.73% | 0.06% | 0.34% |
| Fc1ccc2[nH]c(-c3cccc(-c4ccc(CN5CCN(c6cnccn6)CC5)cc4)c3)nc2c1 | 14.3% | 12.5% | 8.14% |
| N#Cc1cccc(CN2CCCN(Cc3ccc(C(=O)Nc4ccc(Cl)cc4)cc3)CC2)c1 | 4.41% | 5.4% | -0.06% |
| O=C(Nc1ccc2c(c1)CCNCC2)Nc1ccc2ccccc2c1 | 11.1% | 8.46% | 9.36% |
| COc1c(C2CCN(CCCCNC(=O)c3ccc(-c4ccc(Cl)cc4)c(OCC(N)=O)c3)CC2)ccc2c1CCCC2 | 4.52% | 3.3% | 5.11% |
| NCCCNc1nc(Nc2cccc(C(N)=O)c2)c2c(=O)[nH]ccc2n1 | -0.41% | 1.23% | 0.77% |
